# What was measured:
# [1] = molecular target: T1, Muscle, skeletal receptor tyrosine-protein kinase (Homo sapiens) (UniProt O15146); settings: at 1 µM;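 note: reported value is the mean percent inhibition of MuSK kinase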
# T1 sequence (whole entry): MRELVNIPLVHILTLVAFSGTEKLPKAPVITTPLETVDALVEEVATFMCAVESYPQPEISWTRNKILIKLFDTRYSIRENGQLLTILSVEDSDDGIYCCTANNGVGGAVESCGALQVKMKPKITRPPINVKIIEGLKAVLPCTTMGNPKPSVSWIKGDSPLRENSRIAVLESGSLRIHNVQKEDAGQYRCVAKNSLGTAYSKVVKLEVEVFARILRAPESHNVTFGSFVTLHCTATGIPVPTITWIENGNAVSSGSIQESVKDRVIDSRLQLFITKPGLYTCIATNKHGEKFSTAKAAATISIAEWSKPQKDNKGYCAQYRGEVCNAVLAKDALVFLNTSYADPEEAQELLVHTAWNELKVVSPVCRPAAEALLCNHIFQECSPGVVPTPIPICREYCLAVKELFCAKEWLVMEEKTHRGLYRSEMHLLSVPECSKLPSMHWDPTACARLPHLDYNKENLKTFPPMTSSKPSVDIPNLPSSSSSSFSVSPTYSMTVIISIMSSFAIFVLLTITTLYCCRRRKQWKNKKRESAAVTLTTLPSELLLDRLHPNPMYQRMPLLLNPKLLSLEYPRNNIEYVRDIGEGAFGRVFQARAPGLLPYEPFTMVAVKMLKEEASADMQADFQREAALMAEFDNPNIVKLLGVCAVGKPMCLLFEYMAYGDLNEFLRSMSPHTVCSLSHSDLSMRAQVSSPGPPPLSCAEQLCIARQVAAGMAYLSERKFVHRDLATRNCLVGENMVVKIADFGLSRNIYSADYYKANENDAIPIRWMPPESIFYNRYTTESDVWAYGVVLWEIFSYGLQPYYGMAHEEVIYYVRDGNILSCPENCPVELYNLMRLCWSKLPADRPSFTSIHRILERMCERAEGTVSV
# [2] = molecular target: Platelet-derived growth factor receptor alpha (Homo sapiens) (UniProt P16234); settings: at 0.1 µM
# [3] = molecular target: Platelet-derived growth factor receptor alpha (Homo sapiens) (UniProt P16234); settings: at 1 µM
# [4] = tested on: Platelet-derived growth factor receptor alpha (Homo sapiens), P16234 [D842V]; settings: at 0.1 µM
# [5] = tested on: Platelet-derived growth factor receptor alpha (Homo sapiens), P16234 [D842V]; settings: at 1 µM
# [6] = tested on: Platelet-derived growth factor receptor alpha (Homo sapiens), P16234 [T674I]; settings: at 0.1 µM
# [7] = tested on: Platelet-derived growth factor receptor alpha (Homo sapiens), P16234 [T674I]; settings: at 1 µM
# [8] = tested on: Platelet-derived growth factor receptor alpha (Homo sapiens), P16234 [V561D]; settings: at 0.1 µM
# [9] = tested on: Platelet-derived growth factor receptor alpha (Homo sapiens), P16234 [V561D]; settings: at 1 µM
# [10] = molecular target: Platelet-derived growth factor receptor beta (Homo sapiens) (UniProt P09619); settings: at 0.1 µM
# [11] = molecular target: Platelet-derived growth factor receptor beta (Homo sapiens) (UniProt P09619); settings: at 1 µM
# [12] = molecular target: Tyrosine-protein kinase FRK (Homo sapiens) (UniProt P42685); settings: at 0.1 µM
# [13] = molecular target: Tyrosine-protein kinase FRK (Homo sapiens) (UniProt P42685); settings: at 1 µM
# [14] = molecular target: Protein-tyrosine kinase 2-beta (Homo sapiens) (UniProt Q14289); settings: at 0.1 µM
# [15] = molecular target: Protein-tyrosine kinase 2-beta (Homo sapiens) (UniProt Q14289); settings: at 1 µM
# [16] = molecular target: Proto-oncogene tyrosine-protein kinase receptor Ret (Homo sapiens) (UniProt P07949); settings: at 0.1 µM
# [17] = molecular target: Proto-oncogene tyrosine-protein kinase receptor Ret (Homo sapiens) (UniProt P07949); settings: at 1 µM
# [18] = tested on: Proto-oncogene tyrosine-protein kinase receptor Ret (Homo sapiens), P07949 [V804L]; settings: at 0.1 µM
# [19] = tested on: Proto-oncogene tyrosine-protein kinase receptor Ret (Homo sapiens), P07949 [V804L]; settings: at 1 µM
# [20] = tested on: Proto-oncogene tyrosine-protein kinase receptor Ret (Homo sapiens), P07949 [Y791F]; settings: at 0.1 µM
# Platelet-derived growth factor receptor alpha (Homo sapiens), P16234 [T674I], sequence (P16234 whole entry T674I): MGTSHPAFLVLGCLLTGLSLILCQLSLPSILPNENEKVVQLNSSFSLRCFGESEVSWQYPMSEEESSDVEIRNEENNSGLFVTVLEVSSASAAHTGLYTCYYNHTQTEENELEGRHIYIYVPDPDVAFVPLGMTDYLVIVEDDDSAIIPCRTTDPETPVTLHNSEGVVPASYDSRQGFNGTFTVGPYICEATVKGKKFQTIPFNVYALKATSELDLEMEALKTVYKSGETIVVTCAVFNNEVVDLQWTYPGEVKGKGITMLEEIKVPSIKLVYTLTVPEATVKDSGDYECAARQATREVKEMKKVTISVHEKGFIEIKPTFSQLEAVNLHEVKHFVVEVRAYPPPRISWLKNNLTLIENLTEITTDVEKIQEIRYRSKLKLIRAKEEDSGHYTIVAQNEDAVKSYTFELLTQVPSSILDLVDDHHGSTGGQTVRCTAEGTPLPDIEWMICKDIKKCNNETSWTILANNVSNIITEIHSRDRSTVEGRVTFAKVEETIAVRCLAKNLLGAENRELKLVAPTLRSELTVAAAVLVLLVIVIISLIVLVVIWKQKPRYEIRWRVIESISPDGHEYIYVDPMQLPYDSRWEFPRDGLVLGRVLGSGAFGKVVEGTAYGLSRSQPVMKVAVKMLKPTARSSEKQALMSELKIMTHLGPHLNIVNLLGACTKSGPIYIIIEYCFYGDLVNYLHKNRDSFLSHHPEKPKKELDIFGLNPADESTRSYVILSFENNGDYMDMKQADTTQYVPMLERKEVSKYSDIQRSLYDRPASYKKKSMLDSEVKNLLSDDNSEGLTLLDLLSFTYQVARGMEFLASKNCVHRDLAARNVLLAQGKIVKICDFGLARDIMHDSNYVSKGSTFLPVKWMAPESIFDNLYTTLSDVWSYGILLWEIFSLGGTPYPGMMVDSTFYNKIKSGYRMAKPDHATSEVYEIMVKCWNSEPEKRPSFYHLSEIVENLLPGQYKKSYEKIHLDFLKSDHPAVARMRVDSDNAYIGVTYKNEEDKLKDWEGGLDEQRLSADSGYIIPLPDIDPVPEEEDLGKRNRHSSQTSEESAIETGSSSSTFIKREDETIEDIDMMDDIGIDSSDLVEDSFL
# Platelet-derived growth factor receptor beta (Homo sapiens), sequence (P09619 whole entry): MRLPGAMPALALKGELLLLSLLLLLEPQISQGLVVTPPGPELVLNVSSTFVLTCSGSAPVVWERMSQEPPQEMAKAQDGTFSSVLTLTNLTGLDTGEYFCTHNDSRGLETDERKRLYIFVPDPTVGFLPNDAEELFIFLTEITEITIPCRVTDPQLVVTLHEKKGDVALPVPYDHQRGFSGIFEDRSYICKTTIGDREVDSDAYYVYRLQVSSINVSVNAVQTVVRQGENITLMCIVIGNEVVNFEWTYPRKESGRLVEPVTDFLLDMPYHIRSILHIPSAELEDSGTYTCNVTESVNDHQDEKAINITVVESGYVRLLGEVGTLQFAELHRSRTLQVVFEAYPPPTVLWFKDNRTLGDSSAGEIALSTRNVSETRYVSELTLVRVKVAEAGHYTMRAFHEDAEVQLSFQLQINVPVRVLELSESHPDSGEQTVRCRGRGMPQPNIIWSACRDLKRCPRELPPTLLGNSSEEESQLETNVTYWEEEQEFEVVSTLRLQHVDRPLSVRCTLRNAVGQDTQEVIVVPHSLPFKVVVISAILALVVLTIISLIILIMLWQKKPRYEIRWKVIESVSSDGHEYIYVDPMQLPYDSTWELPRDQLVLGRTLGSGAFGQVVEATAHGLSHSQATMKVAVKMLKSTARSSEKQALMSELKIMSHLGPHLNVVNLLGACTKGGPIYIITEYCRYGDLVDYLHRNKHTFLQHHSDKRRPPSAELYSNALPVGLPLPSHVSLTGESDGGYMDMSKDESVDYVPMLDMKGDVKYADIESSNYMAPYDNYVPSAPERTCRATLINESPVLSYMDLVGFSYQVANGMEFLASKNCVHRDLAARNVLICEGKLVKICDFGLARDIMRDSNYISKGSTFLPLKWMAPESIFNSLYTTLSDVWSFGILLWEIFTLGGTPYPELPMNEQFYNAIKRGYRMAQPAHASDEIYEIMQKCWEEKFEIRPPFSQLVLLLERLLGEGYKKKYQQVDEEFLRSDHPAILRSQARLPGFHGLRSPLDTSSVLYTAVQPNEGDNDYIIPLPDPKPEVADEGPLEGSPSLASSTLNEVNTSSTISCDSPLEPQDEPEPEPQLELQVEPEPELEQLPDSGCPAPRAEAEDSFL
# Platelet-derived growth factor receptor alpha (Homo sapiens), sequence (P16234 whole entry): as the sequence (P16234 whole entry T674I) above, with I674T counted along it
# Tyrosine-protein kinase FRK (Homo sapiens), sequence (P42685 whole entry): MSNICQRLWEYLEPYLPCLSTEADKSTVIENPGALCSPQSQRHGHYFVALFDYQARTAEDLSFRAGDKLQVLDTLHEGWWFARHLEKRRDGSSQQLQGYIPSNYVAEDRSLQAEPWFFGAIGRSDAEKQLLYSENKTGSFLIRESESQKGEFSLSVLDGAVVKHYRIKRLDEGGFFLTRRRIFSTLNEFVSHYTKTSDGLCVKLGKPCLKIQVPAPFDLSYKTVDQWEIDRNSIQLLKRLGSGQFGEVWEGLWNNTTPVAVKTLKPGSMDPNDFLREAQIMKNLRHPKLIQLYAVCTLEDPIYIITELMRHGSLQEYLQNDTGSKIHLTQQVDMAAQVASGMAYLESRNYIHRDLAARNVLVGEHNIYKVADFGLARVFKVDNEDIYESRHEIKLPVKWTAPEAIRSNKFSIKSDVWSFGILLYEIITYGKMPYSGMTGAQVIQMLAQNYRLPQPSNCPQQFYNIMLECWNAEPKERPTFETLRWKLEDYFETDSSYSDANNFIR
# Proto-oncogene tyrosine-protein kinase receptor Ret (Homo sapiens), P07949 [V804L], sequence (P07949 whole entry V804L): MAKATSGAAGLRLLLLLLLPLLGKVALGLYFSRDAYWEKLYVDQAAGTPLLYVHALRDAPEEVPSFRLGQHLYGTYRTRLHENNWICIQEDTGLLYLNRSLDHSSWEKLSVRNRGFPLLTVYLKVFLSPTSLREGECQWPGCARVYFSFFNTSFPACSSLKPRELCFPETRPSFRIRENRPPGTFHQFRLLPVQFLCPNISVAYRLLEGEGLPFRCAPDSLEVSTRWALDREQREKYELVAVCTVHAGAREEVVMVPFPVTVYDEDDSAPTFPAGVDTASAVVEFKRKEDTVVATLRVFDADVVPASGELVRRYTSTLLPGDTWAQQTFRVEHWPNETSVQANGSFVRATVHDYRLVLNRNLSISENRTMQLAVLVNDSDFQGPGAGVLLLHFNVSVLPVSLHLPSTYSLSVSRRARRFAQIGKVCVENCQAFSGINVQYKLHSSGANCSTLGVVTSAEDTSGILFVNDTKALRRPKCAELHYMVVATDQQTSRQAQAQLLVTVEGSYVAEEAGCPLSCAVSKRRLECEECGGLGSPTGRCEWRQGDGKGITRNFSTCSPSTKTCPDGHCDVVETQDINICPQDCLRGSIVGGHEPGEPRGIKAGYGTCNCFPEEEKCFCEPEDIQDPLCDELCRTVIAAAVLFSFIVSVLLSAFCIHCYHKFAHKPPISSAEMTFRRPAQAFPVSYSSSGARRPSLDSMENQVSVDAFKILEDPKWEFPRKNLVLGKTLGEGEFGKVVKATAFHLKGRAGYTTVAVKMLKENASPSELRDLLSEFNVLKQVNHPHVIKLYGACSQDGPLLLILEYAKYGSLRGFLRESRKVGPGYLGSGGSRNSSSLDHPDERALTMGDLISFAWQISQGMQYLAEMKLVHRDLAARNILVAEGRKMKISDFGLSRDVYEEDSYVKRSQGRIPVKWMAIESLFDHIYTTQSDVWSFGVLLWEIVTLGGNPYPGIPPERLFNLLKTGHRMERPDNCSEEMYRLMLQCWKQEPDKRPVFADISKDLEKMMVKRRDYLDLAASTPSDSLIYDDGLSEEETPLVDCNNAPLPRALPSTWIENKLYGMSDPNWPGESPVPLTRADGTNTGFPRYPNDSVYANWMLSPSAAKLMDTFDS
SMILES,inhibition [1] [%],inhibition [2] [%],inhibition [3] [%],inhibition [4] [%],inhibition [5] [%],inhibition [6] [%],inhibition [7] [%],inhibition [8] [%],inhibition [9] [%],inhibition [10] [%],inhibition [11] [%],inhibition [12] [%],inhibition [13] [%],inhibition [14] [%],inhibition [15] [%],inhibition [16] [%],inhibition [17] [%],inhibition [18] [%],inhibition [19] [%],inhibition [20] [%]
Fc1cccc(COc2ccc(Nc3ncnc4sc(-c5cccs5)cc34)cc2Cl)c1,2.36,2.17,5.87,1.25,2.11,3.52,9.66,4.39,4.26,3.06,4.24,1.12,2.35,-5.04,3.37,3.97,0.68,0.76,2.26,1.05
COC(=O)Nc1nc2cc(Oc3ccc(NC(=O)Nc4cccc(C(=O)O)c4)cc3)ccc2[nH]1,2.82,10.8,39.3,0.99,1.56,6.17,35.1,18.8,43.9,6.26,16.2,0.4,0.91,-5.8,6.37,7.47,14.1,2.8,15,1.53
COC(=O)Nc1nc2cc(Oc3cccc(NC(=O)Nc4cc(C(F)(F)F)ccc4F)c3)ccc2[nH]1,32.3,48.6,80.2,2.6,8.72,4.75,37.5,40.7,87.4,11.4,45.3,-0.02,1.37,0.22,-4.43,17,61.1,4.35,8.1,9.63
O=C1Nc2ccc(C(=O)c3ccco3)cc2C1=Cc1cc(Cl)c(O)c(Cl)c1,8.26,8.06,26,4.54,19.8,6.25,11.5,7.12,26.8,7.32,18.5,1.7,7.16,15,34.6,19.6,58.1,38.4,74.7,16
Fc1cccc(COc2ccc(Nc3ncnc4cc(-c5ccc[nH]5)sc34)cc2Cl)c1,6.25,9.2,15.6,2.17,4.7,4.02,4.37,2.42,5.59,3.02,8.52,2.14,2.25,7.86,11.5,9,11.5,3.25,8.38,7.54
CS(=O)(=O)CCNCc1nc(-c2ccc3ncnc(Nc4ccc(F)c(Cl)c4)c3c2)cs1,2.48,11.7,25.9,1.4,10.4,10.8,8.67,2.8,9.09,3.34,9.07,-0.58,2.43,-0.72,1.64,4.76,13.1,5.1,11,7.75
Nc1ncnc2occ(-c3ccc(NC(=O)Nc4cccc(C(F)(F)F)c4)cc3)c12,90.2,88.2,93.1,26.5,76.4,79.5,85,95.3,99,69.4,94.8,4.28,21.2,8.39,32.3,84.9,87.2,64.8,79.9,73.9

# Source: ChEMBL document CHEMBL1961873, “Compounds: GSK PKIS; Assays: Nanosyn kinase panel” (2012)
